Assay results from PubChem BioAssay AID1851 (National Center for Advancing Translational Sciences (NCATS), 2009).
In all, about 16,000 compounds went through this assay and about 5,800 (36%) were called active. Inconclusive results (about 23%) are left out. Calls follow the shape of the dose curve; as a rule, active = well fitted curve in the direction sought with a large enough effect; inconclusive = small, poorly fitted or top-dose-only effect, or effect the other way; inactive = no such curve, though single readings can be large or run the other way. This is one part of the list.

Each compound was assayed against Cytochrome P450 2C19 (Homo sapiens) (UniProt P33261) (assay: Cytochrome panel assay with activity outcomes). Conditions: recombinant CYP, pro-luciferin dealkylation, luminescence, p450-cyp2c19; series mostly up to 57.1 µM; activity, negative = inhibition: at the top concentration.
Chain of Cytochrome P450 2C19 (Homo sapiens) (P33261 whole entry, looked up): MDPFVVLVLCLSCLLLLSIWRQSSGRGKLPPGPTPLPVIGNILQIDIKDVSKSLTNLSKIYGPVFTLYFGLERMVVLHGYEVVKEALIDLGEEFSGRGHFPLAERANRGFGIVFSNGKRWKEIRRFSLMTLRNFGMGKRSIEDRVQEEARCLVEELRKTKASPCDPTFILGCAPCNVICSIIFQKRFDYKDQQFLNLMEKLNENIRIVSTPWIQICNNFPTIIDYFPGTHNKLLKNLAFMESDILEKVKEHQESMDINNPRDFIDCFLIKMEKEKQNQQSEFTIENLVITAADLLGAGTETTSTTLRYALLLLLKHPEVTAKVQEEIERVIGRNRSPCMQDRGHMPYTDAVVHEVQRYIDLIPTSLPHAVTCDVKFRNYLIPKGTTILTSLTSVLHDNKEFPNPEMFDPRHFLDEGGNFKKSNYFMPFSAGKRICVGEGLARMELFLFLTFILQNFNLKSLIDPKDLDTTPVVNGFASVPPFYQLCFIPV
% is scaled to controls: 0 for no effect and ±100 for the full control effect.

activity, negative = inhibition, inactive:
CN(C)CCCNc1c(C(=O)O)cnc2c1cnn2C 12.7%, N[C@@H](C(=O)O)c1ccc(C(=O)O)c(O)c1 20.8%, Cc1cccc(C)c1NC(=O)CN1CCN(CCCC(c2ccc(F)cc2)c2ccc(F)cc2)CC1 -29.9% [at 25.6 µM], Cc1c(C#N)c(=O)oc2ccc3ccccc3c12 6.24%, CC[C@H](C)C(=O)O[C@H]1CCC=C2C=C[C@H](C)[C@H](CC[C@@H]3C[C@H](O)CC(=O)O3)[C@H]21 4.99%, CCOC(=O)C[C@@H](C(=O)OCC)[C@@H]1CCCCC1=O -32.2% [at 11.4 µM], CC(=O)/C(=N\N=C(N)N)c1ccccc1 102% [at 11.4 µM], CC1CC(OCC(O)CN2CCN(Cc3ccccc3)CC2)CC(C)(C)C1 (stereo unspecified) -72.1%, c1nc(NCCc2cnc[nH]2)c2[nH]cnc2n1 -12.5% [at 11.4 µM], O=C(Nc1c(C(=O)N2CCCCC2)cnn1-c1ccccc1)c1ccco1 -22.6%, O=c1c2ccc([N+](=O)[O-])c3cccc(c32)c2nc3ccccc3n12 -7.67%, CCS(=O)(=O)N1CCC(C(=O)NCCCOC)CC1 -13.8%, Cc1noc(C)c1-c1cc(N2CCN(C)CC2)ncn1 -18%, CCCN(CCC)CCNC(=O)C1CCCN(S(=O)(=O)c2ccc3c(c2)oc(=O)n3C)C1 (stereo unspecified) 22.6%, c1cncc(CNCc2cccnc2)c1 5.45% [at 11.4 µM], NC(N)=N/N=C(\c1ccc(Cl)cc1)C1CC1 -27.1% [at 11.4 µM], N#CC(C#N)=C(N)/C(C#N)=C/c1ccc(O)cc1 0.416%, O=C(Nc1ccccc1)N1CC2(CCN(C(=O)c3cnccn3)CC2)C1 0.474%, O=C1NC(=O)[C@@](Cc2ccccc2)(c2cccnc2)N1 27.6% [at 11.4 µM], Cc1nc2cccc([N+](=O)[O-])c2n1CCCN(C)C 37.8% [at 11.4 µM], O=c1c(-c2ccc(F)cc2)nc2cnc(N3CCOCC3)nc2n1C1CC1 2.66%, COc1ccccc1CN1CC[C@@]2(CCCN(C(C)=O)C2)C1 0.515%, CN(C)c1ncc2nc(-c3cccs3)c(=O)n(-c3ccccc3)c2n1 -10.1%, CCNc1ncc2nc(-c3cccs3)c(=O)n(C[C@H]3CCCO3)c2n1 -9.35%, N[C@@](CCc1ccccc1)(C(=O)O)c1ccccc1 -19.5% [at 11.4 µM], Cc1nn2c(C)nc3sc4c(c3c2nc1=O)CC(C)(C)OC4 -20.1%, O=C(O)[C@@H]1CCCN1Cc1ccc2c(c1)OCO2 14.1% [at 11.4 µM], CCCn1c(=O)c2[nH]c(C3CCCC3)nc2n(CCC)c1=O -41.7%

AC50, active:
CCOC(=O)C1CCCN(C/C=C/c2ccccc2[N+](=O)[O-])C1 (stereo unspecified) 3.98 µM, O=c1c(-c2nnc(SCc3ccc(Cl)c(Cl)c3)o2)cccn1Cc1ccccc1 1.41 µM, C=CCn1c(SCc2ccc3c(c2)OCO3)nc2scc(-c3ccco3)c2c1=O 1.41 µM, O=C(Cn1c(SCC(=O)N2CCc3ccccc3C2)nc2ccccc21)NC1CCCC1 10 µM, CSc1ccc(CNc2ccc(Cl)cc2)cc1 0.02 µM, CN(Cc1ccco1)c1cc(-c2ccc3c(c2)OCO3)ncn1 10 µM, Cc1ccc(S(=O)(=O)NCCC(=O)NCc2ccccc2)cc1 20 µM, Nc1nonc1-c1nc2ccccc2n1Cc1ccc(F)cc1Cl 0.0794 µM, Cc1c(Br)cc(C(=O)NC2CCCCC2)c(C)c1C 14.1 µM, CN(C)c1ccc(-c2cncnc2N(C)Cc2ccco2)cc1 0.251 µM, Cc1cccc(CNc2ncncc2-c2cccnc2)c1 10 µM, O=C(Nc1cccnc1Cl)C1c2ccccc2Oc2ccccc21 0.794 µM, COc1ccccc1C(=O)NC(=S)N1CCCc2ccccc21 2 µM, CC1CSc2nc3sc4c(c3c(=O)n21)CCCC4 (stereo unspecified) 15.8 µM, Cc1ccc2c(CC(=O)OCc3cc(=O)n4c(n3)sc3ccccc34)coc2c1 7.08 µM, COc1ccc(O[C@H]2C=C[C@@H](c3ccccc3)O[C@@H]2CO/N=C(\C)CCN2CCc3nc(-c4ccccc4)c(-c4ccccc4)cc3C2)cc1 0.251 µM, O=C(Nc1ccn(Cc2ccccc2F)n1)c1ccc(COc2cc(Cl)ccc2Cl)o1 0.708 µM, O=C(N/N=C\c1cn(-c2ccccc2)nc1-c1ccccc1)c1ccc2c(c1)OCO2 3.16 µM, N#Cc1cccc(-c2nccc(NCc3ccccc3)n2)c1 10 µM, CN(C)CN1CSC(=S)N(CN(C)C)C1 3.16 µM, Cc1ccc(C(=O)Nc2cc(Cl)ccc2OC(=O)c2ccc(C)cc2)cc1 11.2 µM, CNC(=S)Nc1ccc(Nc2ccccc2)cc1 5.62 µM, Nc1nc(SCc2ccccc2)c2ncn(Cc3ccccc3)c2n1 2.51 µM, CC(C)[C@H](N)c1nnc(SCc2ccc(Cl)cc2)o1 0.178 µM, c1ccc(CNc2ncncc2-c2ccoc2)cc1 10 µM, CC(C)COP(=O)(c1ccc(N(C)C)cc1)C(O)c1ccccc1F (stereo unspecified) 5.62 µM, O=C(NCc1ccccc1)c1cccc(COc2cccc(Cl)c2)c1 7.08 µM, O=C(c1ccco1)N1CCC2(CCCN(Cc3ccncc3)C2)CC1 10 µM
